Drawing on PubChem BioAssay (NCI), this text covers growth for nine molecules.

Compounds without any hit were thinned out: in the full panel of roughly 83,000, 20% have a hit.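 The endpoint reported here, percent growth, reads 100 for growth as untreated, 0 for no net growth and -100 for all cells dead.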 A number with no mark means an inactive call. The source made the active and inactive calls. The calls were made as follows: active = growth percent below 10; inactive = the rest.

Common to all, as to assay: NCI-60 one-dose screen, 48 h (100 = growth as untreated, 0 = no growth, -100 = all killed)
In one test the test system is 786-0 renal. To be noted: 10 µM unless noted.
The test system of the next test is DU-145 prostate. The following applies: 10 µM unless noted.
Another test has as its system SF-268 CNS. To be noted: 10 µM unless noted.
The subject of a further test is SF-539 CNS. The following applies: 10 µM unless noted.
The subject of the next test is M14 melanoma. The following applies: 10 µM unless noted.
In the next test the test system is HCT-15 colon. To be noted: 10 µM.
A further test relates to SNB-19 CNS. The following applies: 10 µM unless noted.
A further test has as its system UACC-62 melanoma. The following applies: 10 µM unless noted.
Another test deals with SN12C renal. To be noted: 10 µM unless noted.
The test system of a further test is ACHN renal. To be noted: 10 µM unless noted.
The test system of another test is MOLT-4 leukemia. To be noted: 10 µM.
A further test deals with SK-OV-3 ovarian. The following applies: 10 µM unless noted.
The next test relates to NCI/ADR-RES ovarian. The following applies: 10 µM unless noted.
The test system of a further test is T-47D breast. To be noted: 10 µM unless noted.
The test system of a further test is MDA-MB-435 melanoma. The following applies: 10 µM unless noted.
The next test concerns SW-620 colon. To be noted: 10 µM unless noted.
For the next test, the system named is HCT-116 colon. To be noted: 10 µM unless noted.
The next test relates to KM12 colon. To be noted: 10 µM unless noted.
For another test, the system named is MDA-MB-231 breast. To be noted: 10 µM unless noted.
The subject of the next test is OVCAR-8 ovarian. The following applies: 10 µM unless noted.

For `COC[CH2][Hg][C]#[C][Hg][CH2]COC`, the growth in the test with 786-0 renal is 41.7%; in the test on DU-145 prostate, 87.6%; with SF-268 CNS it was 93.7%; in the test with SF-539 CNS it was 90.7%; in the test with M14 melanoma it was 73.2%; with HCT-15 colon it was 97.1%. For the same molecule, the growth was 108% with SNB-19 CNS; 106% in the test on UACC-62 melanoma; 96% in the test with SN12C renal; 98.7% in the test with ACHN renal; 79.8% in the test with MOLT-4 leukemia; 96.5% in the test on SK-OV-3 ovarian. Moreover, the growth in the test with NCI/ADR-RES ovarian is 102%; in the test with T-47D breast, 91.7%; in the test with MDA-MB-435 melanoma it was 43%; in the test with SW-620 colon, 108%; in the test with HCT-116 colon, 99.2%; with KM12 colon it was 85.5%.

`CO[C@@H](c1ccccc1Cl)[C@H](C)OC(N)=O`: the growth was 98.7% in the test on 786-0 renal; 106% with DU-145 prostate; 102% in the test with MDA-MB-231 breast; 97.4% in the test on SF-268 CNS; 96.6% in the test on SF-539 CNS; 89.9% in the test on M14 melanoma. In addition, the growth with HCT-15 colon was 96.9%; with SNB-19 CNS, 96.7%; in the test on UACC-62 melanoma, 93.1%; in the test on SN12C renal, 106%; in the test on ACHN renal, 99.6%; with MOLT-4 leukemia it was 107%. The growth with OVCAR-8 ovarian is 103%; with SK-OV-3 ovarian, 102%; in the test with NCI/ADR-RES ovarian, 103%; in the test on T-47D breast, 101%; in the test on MDA-MB-435 melanoma it was 97.8%; in the test with SW-620 colon, 100%. The growth in the test on HCT-116 colon was 97.2%; with KM12 colon it was 109%.

Take `N#CC(C#N)=Cc1ccc2ccccc2c1`: the growth is 104% in the test with 786-0 renal; 109% in the test with DU-145 prostate; 106% with MDA-MB-231 breast; 116% in the test on SF-268 CNS; 107% in the test on SF-539 CNS; 104% in the test on M14 melanoma. The growth in the test on HCT-15 colon is 111%; with SNB-19 CNS, 106%; in the test on UACC-62 melanoma, 115%; in the test with SN12C renal it was 111%; with ACHN renal, 107%; with MOLT-4 leukemia, 107%. Further, the growth is 105% in the test with OVCAR-8 ovarian; 104% in the test on SK-OV-3 ovarian; 108% in the test with NCI/ADR-RES ovarian; 110% with T-47D breast; 114% in the test with MDA-MB-435 melanoma; 107% in the test on HCT-116 colon.

Consider `COc1ccc(CN2CCN(Cc3ccccc3)CC2)c(O)c1`, for which the growth in the test on 786-0 renal is 95%; in the test with DU-145 prostate, 97.4%; with MDA-MB-231 breast, 104%; in the test on SF-268 CNS, 100%; in the test on SF-539 CNS, 117%; with M14 melanoma it was 89.5%. Besides, the growth with HCT-15 colon was 99.2%; in the test on SNB-19 CNS, 104%; with UACC-62 melanoma, 96.2%; in the test with SN12C renal, 91.2%; in the test on ACHN renal it was 87.5%; in the test with MOLT-4 leukemia, 83.7%. For the same molecule, the growth is 98.2% in the test on OVCAR-8 ovarian; 95.7% with SK-OV-3 ovarian; 83.4% in the test on NCI/ADR-RES ovarian; 84.7% in the test on T-47D breast; 103% in the test on MDA-MB-435 melanoma; 98.5% in the test with SW-620 colon. The growth in the test with HCT-116 colon is 83.4%; with KM12 colon it was 100%.

For `CCC(C)(C)O`, the growth is 114% in the test with 786-0 renal; 115% in the test on DU-145 prostate; 97.4% in the test with MDA-MB-231 breast; 99.1% in the test with SF-268 CNS; 108% with SF-539 CNS; 107% with M14 melanoma. Also, the growth in the test on HCT-15 colon is 99.9%; in the test on SNB-19 CNS, 104%; in the test on UACC-62 melanoma it was 98.5%; in the test on SN12C renal, 98.8%; with ACHN renal, 103%; in the test with MOLT-4 leukemia, 121%. Further, the growth in the test with OVCAR-8 ovarian is 108%; with SK-OV-3 ovarian, 118%; in the test on NCI/ADR-RES ovarian it was 110%; in the test on T-47D breast it was 107%; with MDA-MB-435 melanoma, 92.3%; in the test on SW-620 colon it was 99.9%. Moreover, the growth in the test on HCT-116 colon is 111%; with KM12 colon it was 105%.

Take `CCOc1c(Cl)cc(CNC(C)C(O)c2ccccc2)cc1OC` (centres undefined): the growth in the test on 786-0 renal is 89.1%; in the test with DU-145 prostate, 57%; in the test on MDA-MB-231 breast, 59.9%; in the test with SF-268 CNS, 66.8%; with SF-539 CNS, 82.8%; in the test with M14 melanoma it was 57.4%. Besides, the growth was 47.1% with HCT-15 colon; 91.6% with SNB-19 CNS; 63.2% with UACC-62 melanoma; 79.8% with SN12C renal; 76.8% in the test with ACHN renal; 41.9% with MOLT-4 leukemia. Further, the growth is 56.5% in the test with OVCAR-8 ovarian; 86.3% with SK-OV-3 ovarian; 50.9% with NCI/ADR-RES ovarian; 86% in the test with T-47D breast; 1.97% (active) in the test on MDA-MB-435 melanoma; 43.4% in the test on SW-620 colon. Besides, the growth was 59.2% in the test on HCT-116 colon and 55.3% in the test with KM12 colon.

Take `O=C(CCF)c1ccc(O)cc1`: the growth was 103% with 786-0 renal; 105% with DU-145 prostate; 113% with MDA-MB-231 breast; 103% in the test with SF-539 CNS; 106% in the test with M14 melanoma; 102% in the test on HCT-15 colon. Besides, the growth with SNB-19 CNS is 96.2%; in the test with UACC-62 melanoma, 106%; with SN12C renal, 100%; with ACHN renal it was 106%; in the test with MOLT-4 leukemia it was 100%; with OVCAR-8 ovarian, 99.2%. For the same molecule, the growth with SK-OV-3 ovarian is 103%; with NCI/ADR-RES ovarian, 105%; in the test with T-47D breast it was 102%; in the test with MDA-MB-435 melanoma it was 104%; with HCT-116 colon, 103%; in the test with KM12 colon it was 106%.

On to `C/C1=C/C(=O)O[C@@H]2C[C@@H](CC[C@H](C)/C=C\C=C\CC1)O[C@@](OCCc1ccccc1)([C@@H]1CSC(=O)N1)C2`, for which the growth is 9.36% (active) with 786-0 renal; -2.11% (active) in the test with DU-145 prostate; 11.8% with MDA-MB-231 breast; -42.9% (active) in the test with SF-268 CNS; 9.84% (active) with SF-539 CNS; 38.5% in the test with M14 melanoma. Further, the growth in the test with HCT-15 colon was 46.3%; in the test with SNB-19 CNS, 21.5%; in the test with UACC-62 melanoma, 24.3%; in the test with SN12C renal it was 39.1%; in the test on ACHN renal, 7.46% (active); in the test with MOLT-4 leukemia, 61.4%. In addition, the growth in the test on OVCAR-8 ovarian was 46.2%; in the test with SK-OV-3 ovarian it was -32.3% (active); in the test on NCI/ADR-RES ovarian, 48.4%; with T-47D breast, 61%; in the test on MDA-MB-435 melanoma, 16.7%; with SW-620 colon, 59.3%. The figures for the growth in the test on HCT-116 colon and in the test with KM12 colon were 33.5% and 58.2%, respectively.

On to `COc1cc(CNCCc2ccc(Cl)cc2)cc(OC)c1O`, for which the growth was 78.3% in the test with 786-0 renal; 91% in the test with DU-145 prostate; 72.2% in the test with MDA-MB-231 breast; 73% with SF-268 CNS; 68.7% in the test on SF-539 CNS; 64.8% in the test with M14 melanoma. Besides, the growth with HCT-15 colon is 54.8%; with SNB-19 CNS, 75.6%; in the test on UACC-62 melanoma, 61.2%; in the test with SN12C renal, 75.5%; with ACHN renal it was 75.6%; in the test with MOLT-4 leukemia, 37.3%. For the same molecule, the growth was 66.3% in the test on OVCAR-8 ovarian; 82.7% in the test on SK-OV-3 ovarian; 44.8% in the test on NCI/ADR-RES ovarian; 61.7% in the test on T-47D breast; -4.7% (active) in the test with MDA-MB-435 melanoma; 64.1% in the test on SW-620 colon. Moreover, the growth was 60.9% in the test with HCT-116 colon and 65.7% in the test on KM12 colon.
